Assay outcomes deposited in PubChem BioAssay by University of Kansas High Throughput Screening Laboratory.
In the library only some 3.6% were active in any assay of this set; here they are far more common.
Pf apPOL block – Pf-apPOL DNA polymerase inhibition | Recombinant Pf-apPOL, molecular beacon fluorescence, 1.5 h | inhibition, % at 10 µM | hit rate 0.25% among 210,000 | AID 1794808
mHTT CaM bind – mHTT-calmodulin interaction abrogation; P42858; AlphaScreen His-mHTT/GST-CaM binding, luminescence; inhibition, % at 15 µM; hit rate 3.6% among 190,000; AID 1671202;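 also: 0% = both proteins with DMSO and 100% = one protein alone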
Active calls of the source: *; i = inactive; nt = no result given. Rule as the data show it: active = inhibition above about 50%; inactive = the rest.

SMILES | Pf apPOL block | mHTT CaM bind
Cc1cc(N2C(=O)c3ccc(C(=O)N4CC=C(c5ccccc5)CC4)cc3C2=O)no1 | -3 | 51*
Cc1cc(I)ccc1Nc1nc(Cl)nc(NCCO)n1 | -2 | 10
CCC1=NN(C(=O)c2cccc(Cl)c2)C(O)(c2ccc(Br)cc2)C1 (stereo not drawn) | 4 | 89*
COc1ccc(NCc2ccc(SC)cc2)cc1OC | 0 | 80*
O=C(Cc1cccc(F)c1)N1CCN(c2nc(CN3CCOCC3)cs2)CC1 | -2 | 12
O=C(NCc1csc(C2CCN(C(=O)c3ccc(F)cc3F)CC2)n1)C1CC1 | -2 | -8
O=C(c1ccc(N2CCC3(CC2)OCCO3)c([N+](=O)[O-])c1)N1CCOCC1 | -2 | 1
CC(=O)N1CCc2cc(N3CC(C(=O)Nc4cccc(Br)c4)CC3=O)ccc21 (stereo not drawn) | -4 | 3
O=[N+]([O-])c1ccc(-c2nc(C=Nc3ccccc3I)c(O)o2)cc1 | -5 | 1
CCCNC(=O)c1cncc(-c2ccccc2Cl)c1 | 3 | -11
COc1ccc(CN([C@H](C)CO)S(=O)(=O)N(Cc2ccccc2)[C@H](CO)C(C)C)cc1 | 2 | 16
COc1c(C(=O)N2CCN(c3ccccc3F)CC2)sc2cccc(F)c12 | 1 | 13
COc1cc(OC)c2c(C)cc(=O)oc2c1C(CCN1CCCC(C)C1)c1ccc(N(C)C)cc1 (stereo not drawn) | -8 | 79*
O=c1oc(-c2ccccc2Cl)nc2c1cnn2-c1ccccc1 | -3 | 90*
COc1ccc(Nc2nc(N)nc(CN3CCCCC3)n2)cc1 | -4 | 0
C=CCNC(=O)c1c[nH]c2ccc(S(=O)(=O)N(C)c3ccc(Cl)cc3)cc2c1=O | -15 | 53*
COCCCNC(=O)N1CCCC1c1ccc(Cl)cc1 (stereo not drawn) | -2 | -6
CC1CC(C)CN(c2cc(NCCCC(=O)O)c3c4c(onc24)-c2ccccc2C3=O)C1 (stereo not drawn) | 0 | 65*
COc1ccc(-c2ccc3nc(C(=O)NCc4cccnc4)cn3c2)cc1 | 4 | 59*
COC(=O)c1cc(Br)cc2ccccc12 | 64* | -124
Cc1ccsc1C1C2=C(CCCC2=O)Nc2ncnn21 (stereo not drawn) | -3 | -4
CC(=O)N1CCN(C2=Nc3ccccc3Oc3ccccc32)CC1 | -2 | 19
COc1ccc(C(=O)Nc2c3c(nn2C(C)(C)C)CSC3)cc1 | -2 | 23
CN(C)c1ccc(N2CC(=O)SC2=NC#N)cc1 | nt | 55*
O=C(NCCc1ccccc1)C1CCN(Cc2ccccc2)CC1 | 9 | -1
SMILES | Pf apPOL block | mHTT CaM bind
Cc1cccc(C2=NN(c3ccccc3)[C@H](CO)[C@H]2c2ccccc2)c1 | -3 | 87*
COc1cc2c(cc1OC)CN(Cc1ccccc1Cl)CC2 | -4 | -8
CC(C)C1N=C(c2ccc3c(c2)OCO3)CC(c2cc(Cl)ccc2O)N1 (stereo not drawn) | -1 | 67*
Cc1cc2nc(-c3cc(NC(=O)c4ccc(Br)o4)ccc3O)oc2cc1C | 3 | 24
CCCn1cc2c3c(cccc31)CN(C(=O)c1ccsc1)CC2 | 5 | 39
N#CC1=C(N)Oc2n[nH]c(-c3ccccn3)c2C1c1ccc([N+](=O)[O-])s1 (stereo not drawn) | 5 | 99*
O=C(Cc1ccccc1)N1CCC(c2nc(-c3ccccc3)n[nH]2)CC1 | 1 | 7
FC(F)(F)c1cccc(N=Cc2c(-c3ccccc3)nc3n2CCS3)c1 | -14 | nt
Cc1nn(C)c2c(=O)n(CC(=O)NCc3cccc(C(F)(F)F)c3)ccc12 | 1 | -6
O=C(Nc1nccs1)C1CCN(C(=O)c2cc(=O)c3ccccc3o2)CC1 | -2 | -1
CC1=NN(C(=O)c2ccccc2Br)C(O)(c2ccccc2)C1 (stereo not drawn) | -3 | 1
CCOc1ccc2c(=O)c(-c3ccc(OC)cc3)coc2c1 | -9 | -3
CC(C)(C)n1nc2c(c1NC(=O)c1cc([N+](=O)[O-])ccc1Cl)CSC2 | -1 | 11
COCCNc1nc(SCC(=O)Nc2cccc(C(F)(F)F)c2)nc2ccccc12 | -2 | 67*
O=C(CN1CCN(CC(=O)Nc2nccs2)CC1)Nc1nccs1 | nt | -8
O=C(C1CCN(c2nc3ccc(-c4cccc(F)c4)nc3s2)CC1)N1CCCC1 | 0 | 4
CC(=O)N(C)CC(=O)N1N=C(c2ccc(F)cc2)CC1c1ccccc1 (stereo not drawn) | 7 | 21
O=S(=O)(NCC(c1ccsc1)N1CCOCC1)c1cccs1 (stereo not drawn) | -3 | -23
CC1CCN(C(=O)c2ccc3c(c2)Sc2ncccc2C(=O)N3C(C)C)CC1 | 3 | 17
Cc1cc(Br)ccc1OCC(=O)O/N=C(\N)c1ccccn1 | 20 | i
CCC(=O)N(C)CC(=O)N1N=C(c2cccs2)CC1c1ccccc1 (stereo not drawn) | -6 | 7
CCOc1cccc2c1NC(c1ccc(C(=O)O)cc1)C1CC=CC21 (stereo not drawn) | -6 | 63*
Cc1cccc(S(=O)(=O)N2CCCC(C)(C(=O)NCc3ccc(F)cc3)C2)c1 (stereo not drawn) | 1 | 37
O=C1C([N+](=O)[O-])=C(O)c2cccc3cccc1c23 | 70* | nt
